Our source for the composite z-score and z-score values is PubChem BioAssay.

Experiment [1] in a line: small molecules captured by biotinylated probe aFSTL3 – biochemical, small-molecule microarray, fluorescence 635/667, stem cell growth factor project, primary screen (AID 1064).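 Also: measures binding of the biotinylated anti-FSTL3 antibody to printed compounds.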 The conditions noted are these: higher = more signal.
Experiment [2] is described as follows: binders from COS7 lysate, DM2A8 probe, primary screen, torsin A project, cell lysate, small-molecule microarray, fluorescence 635/667 (AID 1065). The conditions noted are these: higher = more signal, COS7 lysate expressing mutant human TOR1A.
A short description of experiment [3]: small molecules captured by biotinylated probe aFGF2 – biochemical, small-molecule microarray, fluorescence 635/667, stem cell growth factor project, primary screen (AID 1067).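 Also: measures binding of biotinylated aFGF2 protein to printed compounds on slides; z-score merges feature fluorescence and signal-to-noise across triplicate slides.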 The conditions noted are these: higher = more signal.
A short description of experiment [4]: small molecules captured by biotinylated probe aFGF10 – biochemical, small-molecule microarray, fluorescence 635/667, stem cell growth factor project, primary screen (AID 1071).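 Also: score merges 667 nm spot intensity and signal to noise from triplicate slides.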 As to conditions: higher = more signal.
Experiment [5] has as its target Neurogenic locus notch homolog protein 2 (Homo sapiens) (UniProt Q04721). As to the kind of experiment: small molecules binding Notch2 protein – biochemical, small-molecule microarray, 635 nm fluorescence, stem cell growth factors, primary screen (AID 1073). As to conditions: higher = more signal.
Experiment [6] has as its target Pro-neuregulin-1, membrane-bound isoform (Homo sapiens) (UniProt Q02297). The experiment in a line: small molecules binding neuregulin-1 protein – biochemical, small-molecule microarray, fluorescence 635/667, psychiatric disease protein project, primary screen (AID 1075).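 Also: score combines 667 nm spot fluorescence with signal to noise.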 The conditions noted are these: NRG1 binding, 635 nm fluorescence, higher = more signal.
The subject of experiment [7] is Neuregulin-1 EGF-like domain. As to the kind of experiment: small molecules binding NRG1 EGF domain – biochemical, small-molecule microarray, 635 nm fluorescence, primary screen (AID 1081).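 Also: binding of the protein to compounds printed on small-molecule microarray slides.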 As to conditions: higher = more signal.
Experiment [8] is described as follows: FRG1 expression reporter modulators in myotubes – cell-based, C2C12 myotubes, firefly/Renilla luciferase, luminescence, FRG1 inhibition for FSHD, primary screen (AID 1084). As to conditions: FRG1 promoter luciferase, higher = more signal, called active from +8 up or from −8 down.
A short description of experiment [9]: small molecules captured by biotinylated probe aFST – biochemical, small-molecule microarray, fluorescence 635/667, stem cell growth factor project, primary screen (AID 1086).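 Also: score merges 667 nm fluorescence with signal-to-noise of each printed compound spot.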 As to conditions: higher = more signal.
Experiment [10] in a line: binders of probe aHhip on microarray, primary screen, stem cell growth factor project, biochemical, small-molecule microarray, fluorescence 635/667 (AID 1087).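 Also: score merges spot fluorescence at 667nm with spot signal to noise ratio.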 The conditions noted are these: higher = more signal.
The test system of experiment [11] is PRMT1 (protein arginine N-methyltransferase 1). The experiment in a line: small molecules binding arginine methyltransferase PRMT1 – biochemical, small-molecule microarray, 635 nm fluorescence, primary screen (AID 1088).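 Also: binding of Prmt1 protein to compounds spotted on small-molecule microarray slides.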 The conditions noted are these: higher = more signal.
Experiment [12] is described as follows: growth effects on S. cerevisiae YJM789 – YJM789 clinical isolate, OD600, 24 h, basal, primary screen (AID 1089).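 Also: growth of clinical yeast isolate S. cerevisiae YJM 789 seeded 1000 cells per well; test concentration not given here.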 As to conditions: higher = more signal, called active from +8 up or from −8 down.
Experiment [13] is described as follows: S. pombe growth modifiers, basal conditions – strain 972, OD600, 24 h, no modulator, primary screen (AID 1090).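 Also: basal condition with compound alone and no growth modifier present; test concentration not given here.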 The conditions noted are these: S. pombe 972 growth, higher = more signal, called active from +8 up or from −8 down.
Experiment [14] can be described thus: budding yeast growth modifiers under rapamycin – strain BY4716, OD600, 96 h, primary screen (AID 1091). Also: test concentration not given here. As to conditions: S. cerevisiae BY4716 + rapamycin, higher = more signal, called active from +8 up or from −8 down.
The target of experiment [15] is Torsin-1A-interacting protein 2 (Homo sapiens) (UniProt Q8NFQ8). As to the kind of experiment: small molecules binding lysate-expressed LULL1 – cell lysate, human LULL1 lysate, 635/667 nm fluorescence, primary screen (AID 1092).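 Also: score merges per-feature 667 nm fluorescence with signal-to-noise.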 The conditions noted are these: small-molecule microarray, hLULL1 lysate binding, 635 nm fluorescence; higher = more signal.
Experiment [16] is described as follows: optical density change of DRC41 E. coli – strain DRC41, OD650, 24 h, E. coli filamentation project, primary screen (AID 1093).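 Also: MC1000 strain lacking acrAB efflux and sulA so SOS filamentation is blocked; test concentration not given here.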 As to conditions: E. coli DRC41 growth, higher = more signal, called active from +8 up or from −8 down.
Experiment [17] is described as follows: probe aLefty2 binding to arrayed compounds – biochemical, biotinylated probe, 635/667 nm fluorescence, primary screen (AID 1094).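 Also: score merges spot fluorescence near 667 nm with spot signal-to-noise ratio.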 As to conditions: small-molecule microarray, higher = more signal.
Experiment [18] concerns Noggin (protein binding on small-molecule microarray). As to the kind of experiment: small molecules binding Noggin protein – biochemical, 635/667 nm fluorescence, primary screen (AID 1095).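 Also: score merges 667 nm feature fluorescence with signal to noise over triplicate slides.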 The conditions noted are these: 635 nm fluorescence, higher = more signal.
In experiment [19] the target is Neurogenic locus notch homolog protein 3 (Homo sapiens) (UniProt Q9UM47). As to the kind of experiment: small molecules binding NOTCH3 protein – biochemical, 635/667 nm fluorescence, primary screen (AID 1096). As to conditions: small-molecule microarray, 635 nm fluorescence, higher = more signal.
The nature of experiment [20]: probe aEGFR binding to arrayed compounds – biochemical, biotinylated probe, 635/667 nm fluorescence, primary screen (AID 1097).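 Also: probe is a biotinylated anti-EGFR antibody binding compounds printed on slides; score combines fluorescence near 667 nm and signal to noise of each spot.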 As to conditions: small-molecule microarray, higher = more signal.

Several values for one entry are separate records, joined by “and”; a condition that tells them apart may be missing. Equal entries are not always repeated. Activity calls are given as the source filed them.

Sequence of Torsin-1A-interacting protein 2 (Homo sapiens) (Q8NFQ8 whole entry, looked up): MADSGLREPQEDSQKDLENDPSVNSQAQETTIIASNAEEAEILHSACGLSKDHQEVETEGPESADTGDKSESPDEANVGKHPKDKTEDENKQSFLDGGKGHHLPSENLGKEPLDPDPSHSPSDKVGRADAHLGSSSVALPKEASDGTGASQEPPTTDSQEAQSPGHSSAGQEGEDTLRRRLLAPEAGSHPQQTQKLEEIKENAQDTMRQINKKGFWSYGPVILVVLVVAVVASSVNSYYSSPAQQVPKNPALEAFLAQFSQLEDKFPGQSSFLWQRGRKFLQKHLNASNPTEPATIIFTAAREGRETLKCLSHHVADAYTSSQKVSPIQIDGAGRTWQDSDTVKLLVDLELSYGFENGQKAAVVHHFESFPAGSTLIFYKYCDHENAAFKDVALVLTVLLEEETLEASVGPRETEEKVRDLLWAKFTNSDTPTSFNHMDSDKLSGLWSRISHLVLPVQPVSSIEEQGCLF
Sequence of Neurogenic locus notch homolog protein 2 (Homo sapiens) (Q04721 whole entry, looked up, canonical isoform): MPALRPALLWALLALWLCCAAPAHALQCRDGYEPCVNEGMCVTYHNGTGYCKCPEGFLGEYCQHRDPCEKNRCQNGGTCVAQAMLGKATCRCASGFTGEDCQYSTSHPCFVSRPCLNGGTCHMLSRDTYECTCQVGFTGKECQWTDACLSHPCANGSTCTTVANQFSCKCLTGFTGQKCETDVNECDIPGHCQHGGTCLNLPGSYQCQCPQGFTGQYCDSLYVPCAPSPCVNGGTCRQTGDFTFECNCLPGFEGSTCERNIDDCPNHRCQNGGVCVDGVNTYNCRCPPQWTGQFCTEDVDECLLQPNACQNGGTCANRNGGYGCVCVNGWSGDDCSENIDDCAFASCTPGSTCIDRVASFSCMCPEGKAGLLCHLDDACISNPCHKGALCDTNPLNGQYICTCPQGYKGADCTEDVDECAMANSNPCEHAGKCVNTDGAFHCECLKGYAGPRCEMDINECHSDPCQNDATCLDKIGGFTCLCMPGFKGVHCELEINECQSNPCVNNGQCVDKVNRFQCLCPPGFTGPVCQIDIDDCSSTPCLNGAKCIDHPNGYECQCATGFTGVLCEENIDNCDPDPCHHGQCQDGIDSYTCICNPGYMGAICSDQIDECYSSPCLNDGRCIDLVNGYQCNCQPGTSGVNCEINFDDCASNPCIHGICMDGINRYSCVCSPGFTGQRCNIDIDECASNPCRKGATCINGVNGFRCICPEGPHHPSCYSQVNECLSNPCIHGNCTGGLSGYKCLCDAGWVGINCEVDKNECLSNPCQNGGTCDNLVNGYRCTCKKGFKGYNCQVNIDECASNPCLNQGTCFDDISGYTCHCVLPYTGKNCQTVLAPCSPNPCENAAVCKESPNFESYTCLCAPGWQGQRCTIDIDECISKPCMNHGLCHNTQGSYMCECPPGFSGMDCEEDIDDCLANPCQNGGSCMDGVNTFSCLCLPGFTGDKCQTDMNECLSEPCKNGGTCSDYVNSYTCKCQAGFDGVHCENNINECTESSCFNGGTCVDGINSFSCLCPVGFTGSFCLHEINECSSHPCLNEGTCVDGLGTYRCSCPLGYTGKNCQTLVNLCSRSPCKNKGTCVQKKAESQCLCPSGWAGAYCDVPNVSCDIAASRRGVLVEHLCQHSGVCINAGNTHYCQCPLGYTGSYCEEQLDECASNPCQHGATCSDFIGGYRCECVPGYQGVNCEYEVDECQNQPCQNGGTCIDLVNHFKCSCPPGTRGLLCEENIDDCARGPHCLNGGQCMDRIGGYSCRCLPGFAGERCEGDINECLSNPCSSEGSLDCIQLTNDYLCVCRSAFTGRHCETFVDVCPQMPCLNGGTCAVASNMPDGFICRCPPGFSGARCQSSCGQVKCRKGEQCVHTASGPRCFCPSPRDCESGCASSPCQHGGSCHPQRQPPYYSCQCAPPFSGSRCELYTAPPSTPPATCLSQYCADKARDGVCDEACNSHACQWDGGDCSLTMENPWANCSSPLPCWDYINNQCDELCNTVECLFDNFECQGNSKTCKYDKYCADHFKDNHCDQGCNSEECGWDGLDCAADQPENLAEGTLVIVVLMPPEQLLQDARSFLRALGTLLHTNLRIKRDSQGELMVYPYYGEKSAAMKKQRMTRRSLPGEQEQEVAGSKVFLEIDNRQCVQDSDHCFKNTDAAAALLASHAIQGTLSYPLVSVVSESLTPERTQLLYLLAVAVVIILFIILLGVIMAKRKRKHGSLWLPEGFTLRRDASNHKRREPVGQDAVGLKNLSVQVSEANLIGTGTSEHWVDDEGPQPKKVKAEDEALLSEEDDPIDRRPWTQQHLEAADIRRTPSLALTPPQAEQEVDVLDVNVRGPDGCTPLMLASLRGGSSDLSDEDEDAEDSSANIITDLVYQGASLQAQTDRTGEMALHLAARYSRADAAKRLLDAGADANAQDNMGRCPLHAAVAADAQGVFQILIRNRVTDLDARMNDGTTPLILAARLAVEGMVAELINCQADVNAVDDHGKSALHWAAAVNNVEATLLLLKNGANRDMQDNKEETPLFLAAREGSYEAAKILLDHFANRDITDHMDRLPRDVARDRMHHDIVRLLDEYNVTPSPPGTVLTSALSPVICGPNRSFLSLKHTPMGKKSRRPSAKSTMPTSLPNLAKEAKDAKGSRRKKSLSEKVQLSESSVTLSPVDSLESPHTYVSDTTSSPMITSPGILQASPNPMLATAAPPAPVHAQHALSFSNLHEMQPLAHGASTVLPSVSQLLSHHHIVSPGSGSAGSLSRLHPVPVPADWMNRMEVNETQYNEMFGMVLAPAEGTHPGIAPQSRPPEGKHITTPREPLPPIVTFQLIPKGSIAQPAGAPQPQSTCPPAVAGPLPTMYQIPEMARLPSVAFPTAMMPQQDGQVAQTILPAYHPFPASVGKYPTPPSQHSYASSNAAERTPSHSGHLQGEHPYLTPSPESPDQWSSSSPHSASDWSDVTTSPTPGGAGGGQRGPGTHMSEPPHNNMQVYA
Sequence of Pro-neuregulin-1, membrane-bound isoform (Homo sapiens) (Q02297 whole entry, looked up, the tested form may be a part, canonical isoform): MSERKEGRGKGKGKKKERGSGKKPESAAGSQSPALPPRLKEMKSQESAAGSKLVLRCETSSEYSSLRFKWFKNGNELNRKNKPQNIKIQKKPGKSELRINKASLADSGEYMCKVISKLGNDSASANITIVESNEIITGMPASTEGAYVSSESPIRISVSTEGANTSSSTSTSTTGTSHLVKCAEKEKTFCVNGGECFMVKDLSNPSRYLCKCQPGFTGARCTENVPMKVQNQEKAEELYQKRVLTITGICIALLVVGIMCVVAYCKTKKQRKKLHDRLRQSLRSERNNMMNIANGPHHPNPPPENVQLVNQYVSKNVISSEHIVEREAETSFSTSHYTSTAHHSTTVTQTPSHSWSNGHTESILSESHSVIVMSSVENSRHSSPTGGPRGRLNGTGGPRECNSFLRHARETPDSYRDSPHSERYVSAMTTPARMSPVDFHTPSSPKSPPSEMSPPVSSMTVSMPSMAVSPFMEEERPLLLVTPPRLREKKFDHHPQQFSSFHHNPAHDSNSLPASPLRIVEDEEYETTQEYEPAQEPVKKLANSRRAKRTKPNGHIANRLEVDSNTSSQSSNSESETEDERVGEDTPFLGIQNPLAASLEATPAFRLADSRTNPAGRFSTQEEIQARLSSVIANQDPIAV

With `C=CCN(C(=O)C(c1cccs1)N(C(=O)/C=C\C(=O)O)c1ccc(CCO)cc1)c1ccc(OC)cc1` (stereo not given), the composite z-score is 0.862 and 1.92 in [1]; -0.812 and -1.02 in experiment [2]; -0.236 and -0.312 in [3]; -1.73 and -1.74 in experiment [4]; -1.21 and -2.49 in [5]; 0.017 and -1.66 in experiment [6]. Also, the composite z-score in experiment [7] was 0.877 and -1.46; in experiment [9], -0.889 and -1.13; in experiment [10], -0.134 and -0.204; in experiment [11], -1.26 and -1.84; in experiment [15], -0.879 and -1.32; in experiment [17], -0.0446 and -0.0463. For the same compound, the composite z-score in [18] was -1.86 and -2.24; in [19], -0.314 and -1.78; in [20], -0.231 and -0.348. Further, the z-score is 0.253 (inactive) and 0.243 (inactive) in experiment [8]; -0.755 (inactive) and 0.13 (inactive) in experiment [12]; -0.548 (inactive) and -0.894 (inactive) in experiment [13]; -0.929 (inactive) and -0.544 (inactive) in experiment [14]; 1.92 (inactive) and 0.715 (inactive) in experiment [16].

`CO[C@@H]1COC(=O)[C@H](Cc2ccccc2)NC(=O)CC=C[C@@H](C)[C@H](OC)COC(=O)[C@@H](C)NC(=O)CC=C[C@H]1C`: the composite z-score was -0.501 and -1.33 in experiment [1]; 1.23 and 0.603 in experiment [2]; -0.132 and -0.168 in experiment [3]; 0.0044 and 0.401 in experiment [4]; -0.223 and -0.012 in experiment [5]; -0.258 and -0.159 in [6]. Besides, the composite z-score in experiment [7] is 0.383 and 0.284; in experiment [9], 0.409 and -0.084; in experiment [10] it was 0.154 and -0.271; in experiment [11], 1.53 and 1.15; in [15] it was 0.469 and -0.0887; in [17] it was -0.217 and -0.393. For the same compound, the composite z-score in [18] is 1.45 and 1.06; in experiment [19] it was 1.07 and 0.862; in [20], -0.0616 and -0.0438. In addition, the z-score was 0.361 (inactive) and -0.178 (inactive) in [8]; -0.706 (inactive) and -0.356 (inactive) in experiment [12]; -1.71 (inactive) and -1.2 (inactive) in experiment [13]; -0.916 (inactive) and -0.753 (inactive) in [14]; -0.0559 (inactive) and 0.361 (inactive) in experiment [16].

With `C=CCN(CCCC)C(=O)C1N(CCCCCCO)C(=O)C2C(C(=O)O)C3C=CC21O3` (stereo not given), the composite z-score in experiment [1] is 1.42 and 1.34; in experiment [2] it was -0.0373 and -0.98; in experiment [3], -0.153 and -0.112; in [4], -0.0134 and -0.092; in experiment [5] it was -2.57 and -2.12; in experiment [6], -0.506 and 0.0117. Also, the composite z-score is 0.796 and 1.46 in experiment [7]; -1.41 and -0.957 in experiment [9]; -0.383 and -0.204 in experiment [10]; -0.448 and -0.52 in experiment [11]; -0.179 and 2.36 in experiment [15]; 0.0397 and -0.0936 in [17]. The composite z-score is -3.5 and -2.6 in [18]; -1.8 and -1.2 in experiment [19]; -0.485 and -0.356 in experiment [20]. The z-score is 0.591 (inactive) and 0.91 (inactive) in [8]; 0.0812 (inactive) and -0.104 (inactive) in [12]; 0.496 (inactive) and -0.0666 (inactive) in experiment [13]; -0.282 (inactive) and -0.642 (inactive) in experiment [14]; -0.909 (inactive) and -0.855 (inactive) in experiment [16].

As for `C[N+](C)(C)CCCCCCNC(=O)[C@H]1C[C@H]2C(=O)N[C@@H](CCCC[N+](C)(C)C)C(=O)N2[C@H]1c1cccc(OCCO)c1`, the composite z-score is -0.54 and 1.52 in experiment [1]; 0.5 and 0.444 in experiment [2]; -0.0546 and 0.0108 in experiment [3]; -0.232 and 0.0517 in experiment [4]; -0.004 and -0.276 in [5]; 0.55 and -0.353 in [6]. Further, the composite z-score in experiment [7] is 1.2 and 1.47; in [9] it was 0.469 and 0.696; in experiment [10], -0.293 and 0.535; in [11], 1.46 and 0.0165; in [15] it was 2.99 and 0.566; in experiment [17] it was -0.0589 and 0.582. Also, the composite z-score in experiment [18] was 1.94 and 0.904; in [19], 1.01 and -0.0712; in [20], -0.0703 and 0.127. Further, the z-score in [8] is 3.98 (inactive) and 3.53 (inactive); in experiment [12] it was -2.56 (inactive) and 0.455 (inactive); in [13] it was -1.18 (inactive) and -0.331 (inactive); in experiment [14], 0.162 (inactive) and 1.01 (inactive); in experiment [16] it was 0.598 (inactive) and -0.404 (inactive).
